# High-throughput results (PubChem BioAssay)
# This is a sample that favours compounds with a hit; in the whole collection about 1.1% have one here.
# HTR5A inv ctr: counter-screen for OPRM1-OPRD1 inverse agonists: human HTR5A inverse agonism; P47898; HTR5A cell line, luminescence; inhibition, % at 9.3 µM; 0.083% of 340,000 active; AID 504634; in the data active means inhibition mostly above about 23%, no sharp cut-off; inactive means mostly below about 18%;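 further: 0% = cells with DMSO and 100% = no-cell wells with DMSO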
# MOR-DOR inv ag: inverse agonists of human mu-delta opioid receptor heterodimerization; P35372+P41143; cell-based MOR-DOR heterodimer luminescence, inverse agonism; inhibition, % at 9.3 µM; 0.21% of 340,000 active; in the data active means inhibition above about 22%, passing the limit was not always enough;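 further: 0% = cells with DMSO and 100% = wells without cells with DMSO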
# Target sequence (P35372 whole entry, looked up): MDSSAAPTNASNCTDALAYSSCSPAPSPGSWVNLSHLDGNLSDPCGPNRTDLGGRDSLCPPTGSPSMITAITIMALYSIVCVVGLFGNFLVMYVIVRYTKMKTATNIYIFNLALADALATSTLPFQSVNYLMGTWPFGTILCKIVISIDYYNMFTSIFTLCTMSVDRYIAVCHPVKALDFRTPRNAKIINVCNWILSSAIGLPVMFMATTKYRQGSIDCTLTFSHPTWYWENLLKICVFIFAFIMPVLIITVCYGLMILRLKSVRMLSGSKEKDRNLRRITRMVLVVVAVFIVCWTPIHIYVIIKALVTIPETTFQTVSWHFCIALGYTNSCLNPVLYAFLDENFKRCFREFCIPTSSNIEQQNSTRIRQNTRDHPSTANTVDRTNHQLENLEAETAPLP
# Target sequence (P41143 whole entry, looked up): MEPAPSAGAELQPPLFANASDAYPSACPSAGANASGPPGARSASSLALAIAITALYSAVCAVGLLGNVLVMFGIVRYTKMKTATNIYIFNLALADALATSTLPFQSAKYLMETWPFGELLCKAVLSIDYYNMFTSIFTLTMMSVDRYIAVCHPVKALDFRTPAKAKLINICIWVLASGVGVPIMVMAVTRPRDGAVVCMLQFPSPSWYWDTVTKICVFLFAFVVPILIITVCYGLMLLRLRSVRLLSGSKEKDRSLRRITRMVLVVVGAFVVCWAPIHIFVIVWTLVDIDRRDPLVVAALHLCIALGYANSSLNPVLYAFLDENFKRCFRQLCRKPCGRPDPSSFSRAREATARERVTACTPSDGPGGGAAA
# HTR5A ag ctr: activates human HTR5A in OPRM1-OPRD1 agonist counter-screen | HTR5A agonist assay, luminescence, cell-based | 0.61% of 340,000 active | P47898 | activation, % at 9.3 µM | AID 504692; in the data active means activation mostly above about 9.5%, no sharp cut-off; inactive means mostly below about 7.6%;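 further: 0% = cells with vehicle only and 100% = reference agonist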
# MOR-DOR ag-1: OPRM1-OPRD1 heterodimerization agonism. P35372+P41143. cells, luminescence. activation, % at 9.3 µM. 0.3% of 340,000 active;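 further: 0% = vehicle-treated cells and 100% = reference agonist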
# MOR-DOR ag-2: promotes OPRM1-OPRD1 heterodimerization in HTR5A counter-screen; activation, % at 9.3 µM; AID 504913; 13% of 800 active; shares compounds with HTR5A ag ctr; U2OS counter-screen cells, complementation luminescence, 3 h
# HTR5A ag conf: confirmation of human HTR5A agonists | shares compounds with HTR5A ag ctr | HTR5A agonist cell assay, luminescence | activation, % at 9.3 µM | 17% of 800 active | AID 504915; in the data active means activation above about 17%;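 further: 0% = cells with vehicle only and 100% = full reference agonist response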
# * hit, by the source's call; / = no result shown. Unless noted, no stated cut-off is given here; in the data, active means activation above about 18%; inactive means the rest.
SMILES,HTR5A inv ctr,MOR-DOR inv ag,HTR5A ag ctr,MOR-DOR ag-1,MOR-DOR ag-2,HTR5A ag conf
Cc1nc(NC(=O)c2cc3ccccc3o2)ccc1Br,-51.8,-4.7,21.5*,0.9,3.6,0.4
CC12CC3CC(C)(C1)CC(C(=O)N1CCN(C(=O)c4ccco4)CC1)(C3)C2,-11.4,-3.2,3.1,0.6,/,/
CC(C)(C)OC(=O)N1CCN(c2ccc(CNC(=O)c3ccc(Cl)cc3)cc2)CC1,-11.5,-8.8,3.8,1.7,/,/
C=CCN1C(=O)C(CC(=O)Nc2ccc(OCCC)cc2)N(CCCN2CCN(Cc3ccccc3)CC2)C1=S (stereo not given),-73.3,-75.8,16.7*,15.7,38.6*,-2.1
CC(C)N1CCc2c(sc(NC(=O)c3ccc4ccccc4c3)c2C(N)=O)C1,-27.1,-17.4,18.3*,3.4,4.1,18.4*
CN1C(=O)c2cccc3c(S(=O)(=O)N4CCCC4C(=O)O)ccc1c23 (stereo not given),-48.9,5.2,17.2*,-0.8,0.3,0.2
COc1ccc(-n2ncc3c2CC(C)(C)CC3NC(=O)CN2CCOC2=O)cc1 (stereo not given),-3.2,6.1,-2.8,-0.9,/,/
COc1ccc(Cn2c(O)c(C=Nc3ccccc3C(=O)O)c3ccccc3c2=O)cc1,-16.7,-21.2,5.8,3.9,/,/
CCC(=O)N(NC1=NS(=O)(=O)c2ccccc21)S(=O)(=O)c1ccc(C)cc1,16.2,2.5,-8.4,-0.5,/,/
CCCCC1(Br)C(=O)N(c2ccccc2)N(c2ccccc2)C1=O,-41.8,22.9,16.4*,-5.7,1.0,0.0
COc1ccccc1NC(=O)CN1CCN(c2ccccc2)CC1,10.0,11.0,15.5*,-2.1,2.0,1.4
CN(C)CCOc1ccc(-c2c(-c3ccsc3)sc3ccccc23)cc1,-27.9,-27.8,8.5,5.2,/,/
CCn1c(C)nc2cc(C(=O)NN=Cc3ccccc3OC(F)F)ccc21,-45.6,6.2,18.4*,-1.4,16.4,7.0
O=C(c1ccco1)N1CCN(C(=O)c2ccc(-c3cccc(C(F)(F)F)c3)o2)CC1,-92.1,9.3,35.3*,-1.4,0.2,23.4*
Cn1c2ccccc2c2nnc(NN)nc21,12.5,-5.5,-4.8,1.1,/,/
CCOC(=O)c1c(CSC(=N)N)n(-c2ccc(C)cc2)c2cc(Br)c(OC(C)=O)cc12,-97.7,-93.4,16.7*,16.1,14.0,7.6
CCOc1cc(CNCC2CCCN2CC)cc(Cl)c1OC (stereo not given),-52.7,6.1,19.3*,-1.1,1.1,1.4
O=C(N/N=C/c1ccco1)c1ccc(NC(=O)c2ccccc2Cl)cc1,-1.8,9.8,0.7,-1.7,/,/
Cc1ccc(S(=O)(=O)NN=C2C3CC4CC(C3)CC2C4)cc1,0.1,20.3,15.0*,-4.2,-0.1,2.2
COc1cc(-c2nc3cnccn3c2Nc2ccc3c(c2)OCCO3)ccc1O,-26.2,4.7,9.8,-0.8,/,/
CSc1cccc(NC(=O)N2CCc3ccc(NC(=O)c4ccccn4)cc3C2)c1,-9.9,-7.1,15.7*,1.4,17.6,16.3
COc1ccc(CC(C)N2CCN(c3cccc(C(F)(F)F)c3)CC2)cc1OC (stereo not given),-105.7,-27.3,32.7*,4.8,10.6,29.2*
CCS(=O)(=O)N1Cc2ccccc2CC1C(=O)Nc1ccc(OC)c(OC)c1 (stereo not given),1.1,5.7,15.2*,-0.9,0.6,5.4
CSc1nc(C)c(C(=O)C[n+]2ccc(C)cc2)cc1C#N,7.4,10.5,-2.8,-2.0,/,/
Cc1nc2ccc(NC(=O)c3cccs3)cc2c(=O)n1Cc1ccc(Cl)cc1,-39.2,-9.4,15.4*,1.6,-1.7,-3.4
SMILES,HTR5A inv ctr,MOR-DOR inv ag,HTR5A ag ctr,MOR-DOR ag-1,MOR-DOR ag-2,HTR5A ag conf
O=C(CNCc1ccco1)Nc1ccc(Oc2ccccc2)cc1,18.6,7.1,6.0,-1.4,/,/
NCCCC[C@H]1CNC(=S)N1CCc1cccc(F)c1,8.9,11.9,1.0,-2.1,/,/
COc1ccc(C(=O)N/C(=C\c2cccc3ccccc23)C(=O)NCCc2c[nH]c3ccccc23)cc1OC,-47.2,10.5,18.8*,-2.5,-0.5,-0.9
O=C(N/N=C/c1ccc(Br)cc1)c1ccc(NC(=O)c2ccccc2)cc1,-25.5,7.8,2.2,-1.6,/,/
CCOC(=O)C1=C(C(=O)OCC)N(CC)CCC1=O,6.2,2.9,-1.7,-0.6,/,/
O=[N+]([O-])c1cccc(N/N=C/c2cc([N+](=O)[O-])ccc2O)c1,-1.5,-17.7,0.6,3.1,/,/
Cc1ccc(NC(=O)COC(=O)C2CC(=O)N(Cc3ccccc3)C2)cc1S(=O)(=O)N(C)C (stereo not given),-11.8,15.2,4.1,-3.0,/,/
COc1ccc(N(CC(=O)NCCSc2ccccn2)S(=O)(=O)c2ccccc2)c(OC)c1,-57.5,-31.4,19.3*,3.9,-0.1,20.8*
CN1C(=O)c2cccc3c(S(=O)(=O)Nc4ccc(O)c(C(=O)O)c4)ccc1c23,-9.2,-9.3,3.1,1.1,/,/
COc1ccc2oc(=O)c(/C(N)=N/NC(=O)c3ccncc3)cc2c1,-4.4,-3.5,3.3,0.5,/,/
COc1cccc(N(C(=O)c2snc(C(N)=O)c2N)C(C(=O)NCC2CCCO2)c2cccs2)c1 (stereo not given),8.5,-3.3,-3.2,0.4,/,/
Cc1ccc(C)c(C(=O)OCC(=O)Nc2cccc(S(=O)(=O)N3CCCCC3)c2)c1,-15.4,-10.6,4.2,2.0,/,/
CN(C)S(=O)(=O)c1ccc(N2CCCC2)c(C(=O)N2CCC(C(N)=O)CC2)c1,11.8,14.4,-4.3,-2.3,/,/
CCCN(CCC)C(=O)C(c1ccccc1)C1(O)CCCCC1 (stereo not given),-0.5,-33.4,0.1,6.9,/,/
Cn1c(N/N=C2\CCCc3ccccc32)nc2c1c(=O)n(Cc1ccc(F)cc1)c(=O)n2C,-16.9,-5.7,14.9*,0.9,0.1,12.4
COC(=O)CCCC1=CC2=C(c3ccccc3)C(=O)C(C)(OC(=O)C3CCCC3)C(=O)C2=CN1CCc1c[nH]c2ccccc12 (stereo not given),-12.1,-6.4,14.7*,1.2,1.8,8.2
CCOc1ccc(S(=O)(=O)N2CCNC(=O)C2)cc1,-56.6,-0.3,20.4*,0.1,-0.3,1.8
COc1ccc2[nH]cc(CCNC(=O)C3CC(=O)N(c4ccc(Cl)cc4)C3)c2c1 (stereo not given),-86.8,-11.9,32.6*,1.6,1.4,0.1
O=C(N/N=C1\CCCc2ccccc21)c1ccccc1[N+](=O)[O-],3.1,-19.9,14.9*,3.3,1.5,14.6
S=C1NCCc2ccccc2C1c1ccccc1 (stereo not given),5.2,13.4,-5.1,-2.2,/,/
COc1cc(/C=C2/CC/C(=C/c3ccc(O)c(OC)c3)C2=O)ccc1O,13.6,-53.3,23.5*,10.2,0.2,5.2
NNS(=O)(=O)c1ccc(Sc2ccccn2)c([N+](=O)[O-])c1,14.5,15.5,14.9*,-3.1,-0.2,13.3
CCCc1[nH]n(-c2ccc([N+](=O)[O-])cc2)c(=O)c1C=NCCc1c[nH]c2ccccc12,-43.6,-6.7,19.8*,1.4,5.1,4.6
